Several values for one entry are separate records, joined by “and”; a condition that tells them apart may be missing. Identical values can stand only once. The whole screen tested about 5,500 compounds, of which about 2,000 (36%) were called active. Another 18% or so got no clear call; they are omitted. Rule as the data show it: active = normalized growth mostly below about 0.91 (no sharp cut-off); inconclusive = no clear call, values can overlap the other calls; inactive = mostly above about 0.92. The list shows a part of the results.
Test: chemical genetic growth profiling, strain panel (AID 1159580);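 also: tested at 20 µM; growth read once vehicle control cultures reached saturation at 30 °C; 1 = growth at the plate median or of vehicle wells; lower values mean less growth of the strain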
Settings: S. cerevisiae deletion strains, growth OD

Measured: normalized growth

CN(C)CC/C=C1\c2ccccc2Sc2ccc(Cl)cc21
0.637 (active) and 0.914 (inactive): locus YJL095W, strain BCK1, stronger effect = lower value
active: locus YAL013W, strain DEP1, stronger effect = lower value 0.907 | locus YAL021C, strain ccr4, stronger effect = lower value 0.696 | locus YAL026C, strain drs2, stronger effect = lower value 0.0729 | locus YBL061C, strain skt5, stronger effect = lower value 0.863 | locus YBR009C, strain hhf1, stronger effect = lower value 0.859 | locus YBR021W, strain FUR4, stronger effect = lower value 0.605 | locus YBR023C, strain chs3, stronger effect = lower value 0.831 | locus YBR231C, strain swc5, stronger effect = lower value 0.676 | locus YBR279W, strain paf1, stronger effect = lower value 0.904 | locus YCL011C, strain gbp2, stronger effect = lower value 0.897 | locus YCL016C, strain dcc1, stronger effect = lower value 0.894 | locus YDL074C, strain BRE1, stronger effect = lower value 0.775 | locus YDL134C, strain PPH21, stronger effect = lower value 0.882 | locus YDR069C, strain doa4, stronger effect = lower value 0.684 | locus YDR137W, strain rgp1, stronger effect = lower value 1.33 [resistant] | locus YDR195W, strain ref2 1.49 [resistant] | locus YDR388W, stronger effect = lower value 0.819 | locus YER015W, strain faa2, stronger effect = lower value 0.668 | locus YFR010W, strain ubp6, stronger effect = lower value 0.706 | locus YGL173C, strain kem1, stronger effect = lower value 0.844 | locus YGL253W, strain hxk2, stronger effect = lower value 0.845 | locus YGR135W, strain pre9, stronger effect = lower value 0.827 | locus YGR229C, strain SMI1, stronger effect = lower value 0.635 | locus YGR252W, strain gcn5, stronger effect = lower value 0.542 | locus YHR013C, strain ard1, stronger effect = lower value 0.637 | locus YHR027C, strain rpn1, stronger effect = lower value 0.679 | locus YHR142W, strain chs7, stronger effect = lower value 0.76 | locus YIL066C, strain RNR3, stronger effect = lower value 0.854 | locus YJL095W, strain BCK1 (second series), stronger effect = lower value 0.628 | locus YJL164C, strain tpk1, stronger effect = lower value 0.878 | locus YJL166W, strain qcr8, stronger effect = lower value 0.877
0.882 (active) and 0.899 (inactive): locus YHR030C, strain SLT2, stronger effect = lower value
inactive: locus YAL030W, strain snc1, stronger effect = lower value 0.985 | locus YBR171W, strain sec66, stronger effect = lower value 0.984 | locus YBR229C, strain ROT2, stronger effect = lower value 1.01 | locus YCL029C, strain bik1, stronger effect = lower value 1.03 | locus YCL061C, strain MRC1, stronger effect = lower value 0.987 | locus YCL069W, strain vba3, stronger effect = lower value 0.962 | locus YCR088W, strain abp1, stronger effect = lower value 0.971 | locus YDL005C, strain med2, stronger effect = lower value 1.01 | locus YDL035C, strain GPR1, stronger effect = lower value 0.901 | locus YDL040C, strain nat1, stronger effect = lower value 1 | locus YDL101C, strain DUN1, stronger effect = lower value 0.99 | locus YDL185W, strain tfp1, stronger effect = lower value 1.02 | locus YDL192W, strain arf1, stronger effect = lower value 1 | locus YDR001C, strain nth1, stronger effect = lower value 0.996 | locus YDR101C, strain arx1, stronger effect = lower value 0.977 | locus YDR150W, strain NUM1, stronger effect = lower value 1.02 | locus YDR159W, strain sac3, stronger effect = lower value 0.996 | locus YDR162C, strain NBP2, stronger effect = lower value 0.895 | locus YDR297W, strain sur2, stronger effect = lower value 0.975 | locus YDR318W, strain mcm21, stronger effect = lower value 0.982 | locus YDR334W, strain swr1, stronger effect = lower value 0.974 | locus YDR335W, strain msn5, stronger effect = lower value 0.96 | locus YDR392W, strain spt3, stronger effect = lower value 0.995 | locus YDR502C, strain sam2, stronger effect = lower value 0.951 | locus YEL003W, strain gim4, stronger effect = lower value 0.966 | locus YEL037C, strain rad23, stronger effect = lower value 0.983 | locus YEL061C, strain CIN8 (second series), stronger effect = lower value 0.981 | locus YEL061C, strain CIN8, stronger effect = lower value 1 | locus YER016W, strain bim1, stronger effect = lower value 0.953 | locus YER110C, stronger effect = lower value 1.02 | locus YER111C, strain swi4, stronger effect = lower value 0.99 | locus YER155C, strain BEM2 (second series), stronger effect = lower value 1.03 | locus YER155C, strain BEM2, stronger effect = lower value 1.03 | locus YER167W, strain BCK2, stronger effect = lower value 1 | locus YGL078C, strain dbp3, stronger effect = lower value 1.01 | locus YGL086W, strain mad1, stronger effect = lower value 0.942 | locus YGL167C, strain pmr1, stronger effect = lower value 0.997 | locus YGL227W, strain vid30, stronger effect = lower value 0.979 | locus YGL240W, strain doc1, stronger effect = lower value 0.95 | locus YGL248W, strain PDE1, stronger effect = lower value 0.894 | locus YHR079C, strain IRE1 (second series), stronger effect = lower value 1 | locus YHR079C, strain IRE1, stronger effect = lower value 0.93 | locus YHR094C, strain hxt1, stronger effect = lower value 1.02 | locus YHR129C, strain ARP1, stronger effect = lower value 0.994 | locus YHR200W, strain rpn10, stronger effect = lower value 1.02 | locus YIL073C, strain SPO22, stronger effect = lower value 0.961 | locus YIL125W, strain kgd1, stronger effect = lower value 1.01 | locus YIR030C, strain dcg1, stronger effect = lower value 1.01 | locus YJL092W, strain hpr5, stronger effect = lower value 0.972 | locus YJL115W, strain asf1, stronger effect = lower value 0.987 | locus YJL129C, strain trk1, stronger effect = lower value 0.91 | locus YJL134W, strain LCB3, stronger effect = lower value 1.01 | locus YJL154C, strain vps35, stronger effect = lower value 0.99 | locus YJL168C, strain set2, stronger effect = lower value 1.02 | locus YJL187C, strain SWE1 (second series), stronger effect = lower value 0.872

Reference: PubChem BioAssay AID1159580 (chemical genetic matrix, 2015)
